# Experimental data taken from paper PMC9928087, “Plasmids manipulate bacterial behaviour through translational regulatory crosstalk”.
# Molecular target: T1, RsmQ (Pseudomonas fluorescens SBW25 plasmid …, UniProt UPI00015066B5 1-62)
# T1 sequence: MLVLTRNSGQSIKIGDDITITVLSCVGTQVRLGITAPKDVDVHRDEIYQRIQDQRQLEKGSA
# Test: SPR (ReDCaT); HBS-EP+ (10 mM HEPES, 150 mM NaCl, 3 mM EDTA, 0.05% v/v Tween 20, pH 7.4), 20 C, Biacore 8K, ReDCaT SA chip; high values mean tight binding
# Settings: protein: recombinant; tags: C-terminal TEV site + 6xHis; chain copies: 2; structured_DNA
row,Sequence,binding signal
1,ATGGACGTCGCGCAGGAAGCGCAAA,83.5 ± 1.31 %Rmax
2,GCCCTGTGTCCACGGATTGGCACAA,82.5 ± 1.12 %Rmax
